Data from the supplement of paper PMC3545927.
The list shows a part of the results. No count for the full screen is at hand.

B1: FS-1345 (peptide)
chain: CAIKKRSLRSAGNASASA
B2: HC2577 (peptide)
chain: CASTPCSAHSAGNASASA
B3: FS-566 (peptide)
chain: CASTVRSLRSAGNASASA
B4: FS-2074 (peptide)
chain: CARRRKSASDAGNASASA
B5: HC2404 (peptide)
chain: CAEVPCHRPIAGNASASA
B6: HC2062 (peptide)
chain: CAVVCCSQSYAGNASASA
B7: FS-957 (peptide)
chain: CARTHRSKRSAGNASASA
B8: FS-1031 (peptide)
chain: CALSHRSKRSAGNASASA
B9: FS-1866 (peptide)
chain: CARRRRDLGGAGNASASA
B10: FS-1838 (peptide)
chain: CARRRRDHHMAGNASASA
B11: FS-3065 (peptide)
chain: CARRRRRPGGAGNASASA
B12: FS-2025 (peptide)
chain: CARHRRILQAAGNASASA
B13: FS-2073 (peptide)
chain: CARRRKDDYAAGNASASA
B14: FS-2075 (peptide)
chain: CARRRRDLQAAGNASASA
B15: HC732 (peptide)
chain: CARRRGDSRGAGNASASA
B16: FS-2785 (peptide)
chain: CARRRRDTHFAGNASASA
B17: HC2055 (peptide)
chain: CAVVCCSHSYAGNASASA
B18: HC1676 (peptide)
chain: CAGEECSQHLAGNASASA
B19: FS-2517 (peptide)
chain: CARRRRDLGSAGNASASA
B20: HC977 (peptide)
chain: CANEITLTHPAGNASASA
B21: HC1573 (peptide)
chain: CAVNSWLGNIAGNASASA
B22: HC432 (peptide)
chain: CARPPLGNWFAGNASASA
B23: WN4 (peptide)
chain: CANKKRGGTAAGNASASA
B24: FS-1982 (peptide)
chain: CADPKRTIGQAGNASASA
B25: FS-2478 (peptide)
chain: CAKRKRWTGQAGNASASA
B26: FS-484 (peptide)
chain: CAQWARYARWAGNASASA
B27: FS-2625 (peptide)
chain: CAWEKRSRGQAGNASASA
B28: FS-2959 (peptide)
chain: CARKERRKHKAGNASASA
B29: FS-213 (peptide)
chain: CAAKERLKRKAGNASASA
B30: FS-827 (peptide)
chain: CALSKRKKRKAGNASASA
B31: FS-1238 (peptide)
chain: CANKKRKARWAGNASASA
B32: HC1880 (peptide)
chain: CATTCCSGSWAGNASASA
B33: HC2322 (peptide)
chain: CAQVPCHRPSAGNASASA
B34: FS-2866 (peptide)
chain: CAKKKRKFSKAGNASASA
B35: FS-1222 (peptide)
chain: CAKNMRRKRKAGNASASA
B36: FS-2122 (peptide)
chain: CAKKKRVVPKAGNASASA
B37: FS-245 (peptide)
chain: CAGRSHSKRKAGNASASA
B38: FS-673 (peptide)
chain: CAKKKRKKRKAGNASASA
B39: FS-1223 (peptide)
chain: CAKRKRSKRKAGNASASA
B40: FS-2541 (peptide)
chain: CAKKKRAACKAGNASASA
B41: FS-1218 (peptide)
chain: CAKKKRRKRKAGNASASA
B42: HC631 (peptide)
chain: CALGALTGTYAGNASASA
B43: HC1451 (peptide)
chain: CAVFPDLGVRAGNASASA

Target: furin, P09958
Sequence (P09958 whole entry): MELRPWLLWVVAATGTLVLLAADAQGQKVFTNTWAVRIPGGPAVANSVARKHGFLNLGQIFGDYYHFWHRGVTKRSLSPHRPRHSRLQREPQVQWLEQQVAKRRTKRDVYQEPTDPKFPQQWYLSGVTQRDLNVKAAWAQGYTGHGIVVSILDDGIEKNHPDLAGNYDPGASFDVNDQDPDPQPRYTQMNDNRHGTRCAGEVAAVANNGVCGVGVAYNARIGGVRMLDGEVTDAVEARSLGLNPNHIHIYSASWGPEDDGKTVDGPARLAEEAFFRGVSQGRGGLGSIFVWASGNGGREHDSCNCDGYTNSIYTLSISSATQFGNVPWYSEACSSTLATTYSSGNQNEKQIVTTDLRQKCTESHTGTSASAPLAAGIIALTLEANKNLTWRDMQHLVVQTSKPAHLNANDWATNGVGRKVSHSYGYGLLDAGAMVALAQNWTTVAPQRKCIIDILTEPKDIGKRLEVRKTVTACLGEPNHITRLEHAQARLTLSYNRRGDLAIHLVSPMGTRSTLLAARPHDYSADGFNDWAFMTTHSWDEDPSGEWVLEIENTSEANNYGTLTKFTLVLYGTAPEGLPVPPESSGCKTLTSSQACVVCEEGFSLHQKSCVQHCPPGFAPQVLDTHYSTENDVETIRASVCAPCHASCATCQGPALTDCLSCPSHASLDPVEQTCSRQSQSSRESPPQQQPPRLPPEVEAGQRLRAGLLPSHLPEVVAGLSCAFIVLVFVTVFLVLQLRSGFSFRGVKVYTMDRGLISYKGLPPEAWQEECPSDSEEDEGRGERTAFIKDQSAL
Test: furin cleavage Z-score vs untreated control; higher = more cleavage, active = 3.5 or more, inactive = 1 or less, 8 variable residues between constant flanks
Summary of the method: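 Cleavage by purified furin was measured on 8-mer peptides fused to a cDNA oligonucleotide and held on magnetic beads by their N-terminus. Reactions (0.01 ml, 1:10 enzyme:substrate) ran 7.5, 15 or 30 min in 50 mM HEPES pH 7.5 with CaCl2 and NaCl. Released DNA was adapter-tagged by PCR and sequenced, with read counts giving abundance. Log counts versus furin-free reactions were lowess-adjusted and scaled by median absolute deviation to give the cleavage Z-score.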

Row | Sequence | furin cleavage Z-score (7.5 min) | furin cleavage Z-score (15 min) | furin cleavage Z-score (30 min)
1 | B1 | 6.68 (active) | 5.55 (active) | 5.16 (active)
2 | B2 | -0.571 (inactive) | 0.484 (inactive) | 1.4
3 | B3 | 2.72 | 4.24 (active) | 4.81 (active)
4 | B4 | -0.354 (inactive) | -0.175 (inactive) | 0.845 (inactive)
5 | B5 | 0.502 (inactive) | -0.467 (inactive) | 1.19
6 | B6 | 1.31 | 2.95 | 0.942 (inactive)
7 | B7 | 11.6 (active) | 11.5 (active) | 8.26 (active)
8 | B8 | 12.7 (active) | 12.6 (active) | 11.4 (active)
9 | B9 | 3.6 (active) | 2.23 | 1.75
10 | B10 | 7.82 (active) | 8.82 (active) | 7.36 (active)
11 | B11 | -0.191 (inactive) | -1.18 (inactive) | -0.53 (inactive)
12 | B12 | -0.809 (inactive) | 0.0867 (inactive) | -0.324 (inactive)
13 | B13 | 0.651 (inactive) | 0.661 (inactive) | -1.05 (inactive)
14 | B14 | 8.41 (active) | 10.5 (active) | 8.73 (active)
15 | B15 | -0.828 (inactive) | -0.656 (inactive) | -0.847 (inactive)
16 | B16 | 8.52 (active) | 11.4 (active) | 10.2 (active)
17 | B17 | 1.14 | -0.432 (inactive) | 0.703 (inactive)
18 | B18 | 0.0385 (inactive) | 1.42 | -0.903 (inactive)
19 | B19 | 10.6 (active) | 10 (active) | 9.26 (active)
20 | B20 | -0.433 (inactive) | 0.337 (inactive) | 0.088 (inactive)
21 | B21 | 1.52 | 0.0684 (inactive) | -1.01 (inactive)
22 | B22 | 1.77 | 0.979 (inactive) | -0.0677 (inactive)

Row | Sequence | furin cleavage Z-score (7.5 min) | furin cleavage Z-score (15 min) | furin cleavage Z-score (30 min)
23 | B23 | -1.48 (inactive) | -0.337 (inactive) | -0.0754 (inactive)
24 | B24 | 0.168 (inactive) | -0.891 (inactive) | -1.67 (inactive)
25 | B25 | 1 | 4.62 (active) | 4.37 (active)
26 | B26 | -0.0806 (inactive) | 1.37 | 2.8
27 | B27 | -0.652 (inactive) | -0.795 (inactive) | -0.906 (inactive)
28 | B28 | -0.0944 (inactive) | -0.106 (inactive) | 0.503 (inactive)
29 | B29 | 9.07 (active) | 9.78 (active) | 9.62 (active)
30 | B30 | 8.35 (active) | 9.52 (active) | 8.96 (active)
31 | B31 | 6.93 (active) | 7.47 (active) | 9.18 (active)
32 | B32 | -0.863 (inactive) | -1.92 (inactive) | -0.734 (inactive)
33 | B33 | 0.276 (inactive) | 1.25 | 1.48
34 | B34 | -0.0204 (inactive) | -0.905 (inactive) | -0.0235 (inactive)
35 | B35 | 9.63 (active) | 9.29 (active) | 7.84 (active)
36 | B36 | -1.74 (inactive) | -0.376 (inactive) | -0.937 (inactive)
37 | B37 | 1.44 | 0.295 (inactive) | 1.58
38 | B38 | 4.92 (active) | 5.01 (active) | 5.6 (active)
39 | B39 | 10.8 (active) | 10.5 (active) | 8.25 (active)
40 | B40 | 0.497 (inactive) | -0.617 (inactive) | 1.88
41 | B41 | 5.44 (active) | 7 (active) | 6.09 (active)
42 | B42 | -0.145 (inactive) | 0.814 (inactive) | 0.51 (inactive)
43 | B43 | -2.35 (inactive) | -0.19 (inactive) | 0.302 (inactive)
